Measured values taken from PubChem BioAssay (NCATS).
Records with an inconclusive call do not appear. The source made the active and inactive calls. Unless noted, calls come from the whole dose curve; as a rule, active = well fitted curve in the direction sought with a large enough effect; inconclusive = small, poorly fitted or top-dose-only effect, or another doubt; inactive = no such curve, though single readings can be large; an effect the other way counts as inactive or inconclusive.

What was measured:
[1] = target: Lysosomal acid glucosylceramidase (Homo sapiens) (UniProt P04062); experiment: Glucocerebrosidase-p2 (AID 348; in the data active = potency below about 10 µM; note: potency is the fitted concentration of half-maximal effect); conditions: purified GBA, blue fluorogenic substrate, 40 min
Sequence of Lysosomal acid glucosylceramidase (Homo sapiens) (P04062 whole entry, looked up): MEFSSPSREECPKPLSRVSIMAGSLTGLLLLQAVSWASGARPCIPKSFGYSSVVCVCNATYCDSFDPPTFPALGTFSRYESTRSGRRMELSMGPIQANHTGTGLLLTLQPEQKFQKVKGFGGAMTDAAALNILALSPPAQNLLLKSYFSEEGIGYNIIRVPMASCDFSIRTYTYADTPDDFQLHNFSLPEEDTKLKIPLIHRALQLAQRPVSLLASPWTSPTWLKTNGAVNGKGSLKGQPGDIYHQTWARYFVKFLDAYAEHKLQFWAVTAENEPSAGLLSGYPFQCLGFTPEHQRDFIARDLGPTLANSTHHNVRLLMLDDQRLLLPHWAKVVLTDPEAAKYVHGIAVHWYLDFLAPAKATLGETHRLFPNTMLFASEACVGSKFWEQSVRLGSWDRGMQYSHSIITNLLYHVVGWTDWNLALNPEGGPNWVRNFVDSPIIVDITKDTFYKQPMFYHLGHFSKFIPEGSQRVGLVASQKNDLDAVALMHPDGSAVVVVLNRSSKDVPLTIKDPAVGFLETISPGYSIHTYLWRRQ
Method in brief: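 Compounds titrated from 0.6 nM upwards against 0.2 nM enzyme in pH 5.9 citric acid/KH2PO4, taurocholate, tween-20; blue fluorogenic substrate 80 uM, 40 min room temperature, stopped and read Ex 365/Em 440 for AC50.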

[2] = AP1 Signaling Pathway (AID 357; active = well fitted curve in either direction with a large enough effect, not every such curve was filed as active;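 note: ME-180 reporter cells stimulated with EGF at its EC50 level; % is set by controls: 0 for no effect and ±100 for the full control effect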); conditions: ME-180 AP-1-bla reporter, EGF-induced, beta-lactamase ratio, 5 h; at 7.69 µM (top of the series) unless noted
Method in brief: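 Modulation of EGF-driven AP-1 transcription was assessed with a beta-lactamase reporter in ME-180 cells. Compound and EC50 EGF were co-incubated 5 hours at 37 °C before 2.5-hour CCF4 loading at room temperature and dual-emission reading.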

[3] = target: Cytochrome P450 1A2 (Homo sapiens) (UniProt P05177); experiment: p450-cyp1a2 (AID 410; calls by dose curve; note: potency is the fitted concentration of half-maximal effect); conditions: recombinant CYP1A2, luciferin-ME demethylation, luminescence; series mostly up to 57 µM
Sequence of Cytochrome P450 1A2 (Homo sapiens) (P05177 whole entry, looked up): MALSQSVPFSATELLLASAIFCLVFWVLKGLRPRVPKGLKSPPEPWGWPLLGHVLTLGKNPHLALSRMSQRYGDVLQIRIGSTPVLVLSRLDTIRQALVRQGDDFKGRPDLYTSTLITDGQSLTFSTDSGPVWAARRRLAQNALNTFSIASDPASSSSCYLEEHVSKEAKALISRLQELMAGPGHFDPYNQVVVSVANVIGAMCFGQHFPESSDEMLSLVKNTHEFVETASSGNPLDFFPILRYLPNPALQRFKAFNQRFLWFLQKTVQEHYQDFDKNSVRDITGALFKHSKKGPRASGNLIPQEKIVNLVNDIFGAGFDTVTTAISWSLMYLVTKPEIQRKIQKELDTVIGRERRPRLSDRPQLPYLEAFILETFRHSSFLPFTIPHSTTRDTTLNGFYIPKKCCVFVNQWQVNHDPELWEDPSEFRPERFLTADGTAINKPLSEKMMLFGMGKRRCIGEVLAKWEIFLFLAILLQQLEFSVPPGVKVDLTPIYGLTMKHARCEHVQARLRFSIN
Method in brief: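 20nM CYP1A2 with 100uM Luciferin-ME (at Km) in 100mM KPO4; compound preincubated 10 min, NADPH regeneration added, 60 min at room temperature. Luciferin quantified by luminescence after detection reagent; normalized to 57 uM furafylline.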

[4] = NFAT Signaling Pathway (AID 444; active = well fitted curve in either direction with a large enough effect, not every such curve was filed as active;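 note: carbachol stimulus at about its EC50 of 1 µM final; % is set by controls: 0 for no effect and ±100 for the full control effect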); conditions: Jurkat NFAT-bla M1, carbachol, beta-lactamase ratio, 5 h; at 7.69 µM (top of the series) unless noted
Method in brief: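 Jurkat cells carrying an NFAT-driven β-lactamase reporter and co-transfected muscarinic M1 receptor were treated with compound plus carbachol (1 uM final, an EC50 level) for 5 h at 37 °C. CCF4 loading followed for 1 h at RT; 460/530 nm ratio gave %activity.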

[5] = Stat Signaling Pathway (AID 446; active = well fitted curve in either direction with a large enough effect, not every such curve was filed as active;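 note: ME-180 cervical cancer cells given 40 pM IL-6 alongside compound; SIE-controlled beta-lactamase reporter measured as 460/530 nm FRET emission ratio; % is set by controls: 0 for no effect and ±100 for the full control effect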); conditions: ME-180 SIE beta-lactamase reporter, IL-6 stimulated, 5 h; at 7.69 µM (top of the series) unless noted
Method in brief: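 Reporter line: ME-180 cervical carcinoma, SIE-beta-lactamase. Treatment: compound with 40 pM IL-6, 5 hrs, 37 C, in low-serum OPTI-MEM with 10 mM HEPES pH 7.3. Detection: 460/530 nm fluorescence.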

[6] = target: Glucocorticoid receptor (Homo sapiens) (UniProt P04150); experiment: GR-GFP Redistribution (AID 450;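 active = compounds whose dose series gives a full or clear partial fitted curve of increased nuclear translocation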; note: potency is the fitted concentration of half-maximal effect); conditions: U2OS GR-GFP nuclear translocation, laser cytometry, 2 h
Sequence of Glucocorticoid receptor (Homo sapiens) (P04150 whole entry, looked up, the tested form may be a part): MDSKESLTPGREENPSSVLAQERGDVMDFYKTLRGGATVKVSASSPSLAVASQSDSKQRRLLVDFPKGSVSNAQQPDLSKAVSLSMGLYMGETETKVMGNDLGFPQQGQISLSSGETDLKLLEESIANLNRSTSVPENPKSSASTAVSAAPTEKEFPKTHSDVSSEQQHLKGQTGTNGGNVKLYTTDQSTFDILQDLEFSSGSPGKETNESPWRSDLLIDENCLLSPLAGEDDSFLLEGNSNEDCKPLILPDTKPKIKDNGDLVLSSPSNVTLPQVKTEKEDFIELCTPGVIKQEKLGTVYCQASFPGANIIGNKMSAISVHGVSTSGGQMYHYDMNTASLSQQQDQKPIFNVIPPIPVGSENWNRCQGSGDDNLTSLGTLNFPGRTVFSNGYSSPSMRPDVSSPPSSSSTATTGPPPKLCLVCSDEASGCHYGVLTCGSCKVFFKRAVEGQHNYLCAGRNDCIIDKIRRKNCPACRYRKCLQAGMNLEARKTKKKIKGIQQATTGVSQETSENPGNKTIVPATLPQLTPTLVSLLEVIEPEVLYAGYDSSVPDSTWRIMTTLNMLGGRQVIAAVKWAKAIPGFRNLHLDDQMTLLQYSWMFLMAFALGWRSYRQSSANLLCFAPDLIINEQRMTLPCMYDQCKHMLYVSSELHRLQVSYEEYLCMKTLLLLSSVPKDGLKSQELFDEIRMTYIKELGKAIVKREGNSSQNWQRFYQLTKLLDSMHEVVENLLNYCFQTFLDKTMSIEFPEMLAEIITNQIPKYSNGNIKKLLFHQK

[7] = target: Glucocorticoid receptor (Homo sapiens) (UniProt P04150); experiment: GR-EFC Redistribution (AID 451; calls by dose curve; note: potency is the fitted concentration of half-maximal effect); conditions: CHO-K1 GR-EFC translocation, beta-gal luminescence, 2 h
Method in brief: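 CHO-K1 cells stably expressing nuclear-localized β-gal enzyme acceptor and GR fused C-terminally to the enzyme donor fragment; ligand-driven nuclear translocation restores β-gal by complementation. Compounds titrated up to 46 uM final, 2 h at 37 °C; luminescence read.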

[8] = target: Mitogen-activated protein kinase 10 (Mus musculus) (UniProt Q61831); experiment: JNK3 AlphaScreen Assay (AID 530; active = well fitted curve in either direction with a large enough effect, not every such curve was filed as active;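 note: kinase came from lysate of stimulated human HepG2 cells; signal reports phosphorylation of biotinylated GST-cJun 1-79 at Ser73 with 10 µM ATP; % is set by controls: 0 for no effect and ±100 for the full control effect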); conditions: JNK3 lysate, c-Jun phosphorylation; series mostly up to 57.1 µM
Method in brief: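 Inhibitors reduce antibody binding to phosphorylated biotin-cJun, lowering AlphaScreen luminescence. Lysates from HepG2 cells pre-activated by IL-1beta plus TNF-alpha supplied JNK3; compounds were titrated.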

[9] = target: 3',5'-cyclic-AMP phosphodiesterase 4B (Homo sapiens) (UniProt Q07343); experiment: qHTS Assay for Inhibitors of PDE-IV (AID 607; active = well fitted activation curve with a large enough effect in the main read-out, with a control signal flat, not every such curve was filed as active; note: % of control where 0% means no effect); conditions: HEK293 ACTOne CNG channel cells, membrane potential fluorescence; series mostly up to 22.9 µM
Sequence of 3',5'-cyclic-AMP phosphodiesterase 4B (Homo sapiens) (Q07343 whole entry, looked up): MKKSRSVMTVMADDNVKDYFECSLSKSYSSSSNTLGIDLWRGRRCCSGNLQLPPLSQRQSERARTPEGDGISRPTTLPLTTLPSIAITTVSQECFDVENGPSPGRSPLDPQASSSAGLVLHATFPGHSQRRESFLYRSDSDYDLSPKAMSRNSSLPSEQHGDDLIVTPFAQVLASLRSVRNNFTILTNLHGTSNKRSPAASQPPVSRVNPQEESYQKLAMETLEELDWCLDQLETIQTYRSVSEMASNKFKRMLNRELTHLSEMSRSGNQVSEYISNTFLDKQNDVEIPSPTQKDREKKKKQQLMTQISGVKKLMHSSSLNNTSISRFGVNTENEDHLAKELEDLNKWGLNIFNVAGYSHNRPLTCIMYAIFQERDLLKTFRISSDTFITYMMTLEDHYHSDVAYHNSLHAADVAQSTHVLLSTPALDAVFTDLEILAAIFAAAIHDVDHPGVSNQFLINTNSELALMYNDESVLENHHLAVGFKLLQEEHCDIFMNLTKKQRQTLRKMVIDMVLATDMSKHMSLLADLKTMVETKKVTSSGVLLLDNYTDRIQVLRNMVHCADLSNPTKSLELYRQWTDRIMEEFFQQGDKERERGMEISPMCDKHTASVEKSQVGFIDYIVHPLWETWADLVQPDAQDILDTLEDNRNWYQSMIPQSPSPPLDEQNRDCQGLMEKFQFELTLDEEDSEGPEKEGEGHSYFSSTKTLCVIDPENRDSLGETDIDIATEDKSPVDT
Method in brief: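 Cell-based read-out of cAMP via a modified cyclic nucleotide-gated channel and membrane potential dye (535/590 nm) in HEK293 cells expressing PDE4 endogenously. Compounds tested up to 22.9 uM final; 100 uM RO 20-1724 reference.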

[10] = target: Cytochrome P450 3A4 (Homo sapiens) (UniProt P08684); experiment: qHTS Assay for Inhibitors and Substrates of Cytochrome P450 3A4 (AID 884); conditions: recombinant CYP3A4, Luciferin-PPXE luminescence; series mostly up to 57.1 µM; note: nearly all actives have a fitted effect of over 50% in size; note: potency is the fitted concentration of half-maximal effect
Sequence of Cytochrome P450 3A4 (Homo sapiens) (P08684 whole entry, looked up): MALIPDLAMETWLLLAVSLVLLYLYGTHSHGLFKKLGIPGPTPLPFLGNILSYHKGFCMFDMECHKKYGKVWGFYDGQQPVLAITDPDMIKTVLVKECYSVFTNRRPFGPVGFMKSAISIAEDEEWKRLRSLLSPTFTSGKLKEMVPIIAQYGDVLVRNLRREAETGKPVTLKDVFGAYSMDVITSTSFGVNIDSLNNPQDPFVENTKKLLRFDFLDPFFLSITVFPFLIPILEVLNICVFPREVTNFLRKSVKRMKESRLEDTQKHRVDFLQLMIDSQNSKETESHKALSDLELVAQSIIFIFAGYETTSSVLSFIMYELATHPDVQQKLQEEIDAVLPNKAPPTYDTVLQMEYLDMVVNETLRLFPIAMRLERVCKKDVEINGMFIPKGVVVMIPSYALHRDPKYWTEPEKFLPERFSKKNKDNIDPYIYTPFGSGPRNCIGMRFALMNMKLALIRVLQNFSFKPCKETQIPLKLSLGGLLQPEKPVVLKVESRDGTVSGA
Method in brief: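 20 nM human CYP3A4 with 25 uM Luciferin-PPXE (at KM) in 200 mM KPO4, preincubated 10 min with compound; NADPH regeneration started a 60 min RT reaction. Luciferin detected by luminescence, normalized to 57 uM ketoconazole as full inhibition.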

[11] = Confirmation and Secondary Assay for Modulators of Hemoglobin Beta Chain Splicing at IVS2 654 locus (AID 910); conditions: HeLa EGFP-654 splicing reporter, GFP fluorescence, 48 h; series mostly up to 38.3 µM;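 note: per-well total GFP intensity by laser scanning cytometry after 2-day treatment; % of control where 0% means no effect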
Method in brief: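 HeLa cells stably carrying EGFP interrupted by mutant beta-globin IVS2-654 intron (CMV-driven) were treated with compound for 2 days at 37C; corrected splicing was scored as total peak GFP intensity per well (488 nm excitation, 500-520 nm emission).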

[12] = Confirmation and Secondary Assay for Modulators of Hemoglobin Beta Chain Splicing at IVS2 705 locus (AID 930); conditions: HeLa EGFP-705 splicing reporter, GFP fluorescence, 48 h; series mostly up to 38.3 µM;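 note: HeLa cells stably expressing the EGFP-705 splicing reporter; GFP fluorescence per well restored by corrected splicing of the IVS2-705 intron in EGFP; % of control where 0% means no effect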
Method in brief: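 Fluorescence gain (488 nm laser, 500-520 nm PMT) reflects restored correct splicing of a mutant IVS2-705 intron inside EGFP in stably transfected HeLa cells after 2-day compound treatment.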

[13] = qHTS Assay for Lipid Storage Modulators (AID 1519; calls by dose curve); conditions: Drosophila S3 cells, BODIPY lipid droplet/cell ratio, laser cytometry, cells loaded with oleic acid; for activity change, negative = inhibition: at 57.5 µM (top of the series)
Method in brief: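 Cells seeded at 5,000 per well were treated with compounds over a concentration series and loaded with oleic acid (400 uM, as added). Lipid droplet fluorescence (488 nm excitation, 500-530 nm channel) was read by laser-scanning cytometry and normalized to 20 uM Triacsin C.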

[14] = Primary qHTS for small molecule stabilizers of the endoplasmic reticulum resident proteome: Secreted ER Calcium Modulated Protein (SERCaMP) assay (AID 1508630); conditions: SH-SY5Y GLuc-SERCaMP (Gaussia luciferase released on ER calcium loss) secretion, thapsigargin, luminescence; series mostly up to 38.4 µM; note: % is set by controls: 0 for no effect and ±100 for the full control effect
Method in brief: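 GLuc-SERCaMP-expressing SH-SY5Y cells, pretreated 16 h with compound, are challenged with thapsigargin to empty ER calcium stores; after 4 h, coelenterazine is added directly to the medium and luminescence is imaged.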

[15] = target: Cytochrome P450 3A4 (Homo sapiens) (UniProt P08684); experiment: qHTS Assay for Activators of Cytochrome P450 3A4 (AID 885); conditions: recombinant CYP3A4, Luciferin-PPXE luminescence, 60 min; series mostly up to 57.1 µM; note: nearly all actives have a fitted effect of over 65% in size
Method in brief: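 Signal was normalized against complete inhibition by 57 uM ketoconazole. The reaction used 20nM CYP3A4 with 25uM Luciferin-PPXE, 10-min compound preincubation and a 60-min NADPH-supported step at RT.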

[16] = target: Cytochrome P450 2C19 (Homo sapiens) (UniProt P33261); experiment: qHTS Assay for Inhibitors and Substrates of Cytochrome P450 2C19 (AID 899); conditions: recombinant CYP2C19, luciferin-H EGE luminescence; series mostly up to 57.1 µM; note: potency is the fitted concentration of half-maximal effect; nearly all actives have a fitted effect of over 60% in size
Sequence of Cytochrome P450 2C19 (Homo sapiens) (P33261 whole entry, looked up): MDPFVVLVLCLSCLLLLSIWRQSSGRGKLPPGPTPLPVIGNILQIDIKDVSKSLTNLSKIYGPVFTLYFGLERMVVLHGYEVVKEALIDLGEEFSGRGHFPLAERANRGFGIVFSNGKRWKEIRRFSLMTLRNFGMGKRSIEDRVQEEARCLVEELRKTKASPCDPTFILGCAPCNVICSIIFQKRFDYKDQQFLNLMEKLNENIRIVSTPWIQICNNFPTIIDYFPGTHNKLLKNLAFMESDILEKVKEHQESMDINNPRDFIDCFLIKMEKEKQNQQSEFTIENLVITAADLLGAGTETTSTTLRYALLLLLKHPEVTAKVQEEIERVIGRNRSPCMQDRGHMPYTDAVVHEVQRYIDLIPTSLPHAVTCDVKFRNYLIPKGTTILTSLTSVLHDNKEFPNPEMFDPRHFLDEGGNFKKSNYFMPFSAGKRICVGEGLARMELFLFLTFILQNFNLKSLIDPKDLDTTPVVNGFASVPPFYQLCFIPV
Method in brief: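 Human CYP2C19 (5nM) with Luciferin-H EGE at 10uM (its KM) in 50mM KPO4 was preincubated with compound for 10 min at 37C. NADPH regeneration started a 60 min 37C reaction. Luciferin was read by luminescence, normalized to 57uM ketoconazole.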

[17] = target: Ubiquitin carboxyl-terminal hydrolase 1 (Homo sapiens) (UniProt O94782); experiment: Inhibitors of USP1/UAF1: Pilot qHTS (AID 504865); conditions: purified USP1/UAF1, Ub-rhodamine cleavage fluorescence; series mostly up to 54.9 µM; note: nearly all actives have a fitted effect of over 35% in size; note: potency is the fitted concentration of half-maximal effect
Sequence of Ubiquitin carboxyl-terminal hydrolase 1 (Homo sapiens) (O94782 whole entry, looked up): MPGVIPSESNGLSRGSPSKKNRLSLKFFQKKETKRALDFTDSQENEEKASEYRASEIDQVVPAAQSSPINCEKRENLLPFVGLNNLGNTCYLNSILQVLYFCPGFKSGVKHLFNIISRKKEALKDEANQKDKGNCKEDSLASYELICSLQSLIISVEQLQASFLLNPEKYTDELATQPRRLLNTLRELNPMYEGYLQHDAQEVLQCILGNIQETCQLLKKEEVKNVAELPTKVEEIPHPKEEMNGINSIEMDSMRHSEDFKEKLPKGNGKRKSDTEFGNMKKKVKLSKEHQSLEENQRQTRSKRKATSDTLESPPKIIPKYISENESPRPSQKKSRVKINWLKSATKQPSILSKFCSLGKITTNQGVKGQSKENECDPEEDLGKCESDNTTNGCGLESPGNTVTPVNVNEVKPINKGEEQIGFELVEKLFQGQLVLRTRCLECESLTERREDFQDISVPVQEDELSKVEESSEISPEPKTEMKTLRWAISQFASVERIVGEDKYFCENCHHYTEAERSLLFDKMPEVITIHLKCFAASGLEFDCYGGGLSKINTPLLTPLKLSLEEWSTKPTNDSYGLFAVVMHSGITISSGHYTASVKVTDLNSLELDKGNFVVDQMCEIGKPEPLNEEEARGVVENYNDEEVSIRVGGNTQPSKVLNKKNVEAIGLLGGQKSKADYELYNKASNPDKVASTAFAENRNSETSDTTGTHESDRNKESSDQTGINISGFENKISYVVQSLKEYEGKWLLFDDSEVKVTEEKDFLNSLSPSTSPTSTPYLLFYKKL
Method in brief: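 USP1/UAF1 complex at 1 nM preincubated 15 min at room temperature with compound, then Ub-Rho substrate added at 150 nM final. Fluorescence (480/540 nm) read kinetically in 50 mM HEPES pH 7.8, 0.5 mM EDTA, 1 mM TCEP, 0.1 mg/ml BSA, 0.01% Tween-20.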

[18] = qHTS Assay for Identification of Small Molecule Agonists for Hypoxia Response Element Signaling Pathway (AID 914; active = well fitted activation curve with a large enough effect in the signal ratio, with a control signal flat, not every such curve was filed as active; the % refers to the signal ratio; note: % of control where 0% means no effect); conditions: ME-180 (cervical carcinoma) HRE-bla reporter, beta-lactamase ratio, CoCl2, 17 h; activation: stronger effect = higher value
Method in brief: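 A beta-lactamase reporter under hypoxia response element control in ME-180 cells served as the system. Compound titrations plus EC50 CoCl2 ran 17 h at 37 degrees Celsius; AC50 values were fitted from %Activity.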

[19] = measured here: cell count channel max response
[20] = measured here: lipid channel max response

CN(C)c1ccnc(-c2ccccc2C(F)(F)F)n1
18.9%: max response [13, 20]
inactive: Potency [1] > 11.4 µM | activity change, negative = inhibition [2] 24.2% | activity change, negative = inhibition [4] 6.88% | activity, negative = inhibition [5] 1.29% | Potency [6] > 46 µM | Potency [7] > 46 µM | outcome [8] | Potency [9] | Potency [10] | outcome [11] | outcome [12] | activity change, negative = inhibition [13] 5.14% | Potency [14]
active: Potency [3] 7.94 µM
11.7%: max response [13, 19]

Clc1ccccc1-c1nccc(-n2ccnc2)n1
13%: max response [13, 20]
inactive: Potency [1] > 11.4 µM | activity change, negative = inhibition [2] -12.3% | activity change, negative = inhibition [4] -0.584% | activity, negative = inhibition [5] 0.405% | Potency [6] > 46 µM | Potency [7] > 46 µM | outcome [8] | Potency [9] | Potency [15] | outcome [11] | outcome [12] | activity change, negative = inhibition [13] 8.95% | Potency [14]
active: Potency [3] 0.158 µM | Potency [10] 1.26 µM
4.29%: max response [13, 19]

Cc1ccccc1-c1cncnc1Nc1ccc(F)cc1
inactive: Potency [1] > 11.4 µM | activity change, negative = inhibition [2] 15.1% | activity change, negative = inhibition [4] 3.46% | activity, negative = inhibition [5] 32.1% | Potency [6] > 46 µM | Potency [7] > 46 µM | outcome [8] | Potency [15] | outcome [11] | activity change, negative = inhibition [13] 6.79% | Potency [17] | Potency [14]
-4.87%: max response [13, 19]
active: Potency [3] 10 µM | Potency [10] 0.199 µM | Potency [16] 5.01 µM
2.59%: max response [13, 20]

CN(C)c1nc(-c2ccoc2)nc2ccccc12
8.73%: max response [13, 19]
inactive: Potency [1] > 11.4 µM | activity change, negative = inhibition [2] -8.03% | activity change, negative = inhibition [4] -9.32% | activity, negative = inhibition [5] 6.57% | Potency [6] > 46 µM | Potency [7] > 46 µM | outcome [8] | Potency [15] | outcome [11] | outcome [12] | activity change, negative = inhibition [13] 8.68% | Potency [14]
18.5%: max response [13, 20]
active: Potency [3] 0.501 µM | Potency [17] 56.2 µM

COc1cccc(-c2cc(NCc3cccs3)ncn2)c1
active: Potency [3] 1.26 µM | Potency [10] 7.94 µM
inactive: Potency [1] > 11.4 µM | activity change, negative = inhibition [2] 3.15% | activity change, negative = inhibition [4] 17% | activity, negative = inhibition [5] -4.26% | Potency [6] > 46 µM | Potency [7] > 46 µM | outcome [8] | Potency [15] | outcome [11] | activation [18] -6.23% | activity change, negative = inhibition [13] 9.36% | Potency [17] | Potency [14]
25%: max response [13, 20]
10.6%: max response [13, 19]

Cc1nc2cnc(N3CCOCC3)nc2n(CCC#N)c1=O
1.22%: max response [13, 19]
inactive: Potency [1] > 11.4 µM | activity change, negative = inhibition [2] 2.45% | activity change, negative = inhibition [4] -9.52% | activity, negative = inhibition [5] 21.2% | Potency [6] > 9.22 µM | Potency [7] > 46 µM | outcome [8] | activity change, negative = inhibition [13] 5.38% | Potency [14]
active: Potency [3] 12.6 µM
11.9%: max response [13, 20]
